system: Plasmodium falciparum; assay: GSK_TCMDC: Inhibition of Plasmodium falciparum 3D7 in whole red blood cells, using parasite LDH activity as an index of growth. Test compounds present at 2uM; format: functional

Row | SMILES | Inhibition [%]
1 | CCCCNC(=O)c1[nH]c2c(NC(=O)COc3ccccc3)cccc2c1-c1cccc(NC(=O)C(N)CO)c1 (configuration not stated) | 87
2 | CC[C@H](C)CNC(=O)c1cccc(-c2ccc(CN3CCC(N4CCCC4)CC3)cc2)n1.O=C(O)C(F)(F)F | 100
3 | CN1CCc2ccc(NC(=O)Nc3cccc(C(=O)c4ccccc4)c3)cc2C1 | 83
4 | Cc1nc(N)nc(N)c1CCCOc1ccc(Br)cc1 | 97
5 | Cc1ccc(NC(=O)Nc2ccccc2F)cc1-c1ccc(C(=O)Nc2ccncc2)cc1 | 99
6 | COc1ccc2nccc([C@@H](O)CN3CCC(NC(=O)c4ccc(-c5ccc(C#N)cc5)cc4)CC3)c2c1 | 100
7 | Cl.O=C(NC1CCC(N2CCN(c3cccc4[nH]ccc34)CC2)CC1)c1cc2cccnc2[nH]1 (configuration not stated) | 99
8 | CC[C@H](C)CNC(=O)c1cccc(-c2cccc(CN3CCC(N4CCCC4)CC3)c2)n1.O=C(O)C(F)(F)F | 100
9 | Cc1cc(C)cc(OCC(O)CN(CCN2CCOCC2)C(=O)Nc2ccc(Br)cc2)c1.O=C(O)C(F)(F)F (configuration not stated) | 85
10 | O=C(O)C(F)(F)F.Oc1ccc(CCNc2nc(NCc3ccccc3-c3ccc(C(F)(F)F)cc3)nc(NC3CCNCC3)n2)cc1 | 97
11 | CN1CCC(N(Cc2ccc(-c3cnc(NCc4ccccc4)nc3)cc2)S(=O)(=O)c2ccccc2)CC1.O=C(O)C(F)(F)F | 100
12 | CC(Oc1c(C2CCN(CCCCNC(=O)c3ccc(-c4ccc(C#N)cc4)cc3)CC2)ccc2c1CCCC2)C(N)=O (configuration not stated) | 100
